Potency and affinity values are given separately. The source made the active and inactive calls.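 The calls were made as follows: active = absorbance falls by 30% or more versus neutral controls, with a potency fitted within twice the top valid dose; inconclusive = no clear call, values can overlap the other calls; inactive = change opposite to expected direction, plus the rest.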
Biological target: Protein disulfide-isomerase (Homo sapiens) (UniProt P07237)
Assay: PDI inhibitors, insulin aggregation turbidity, dose response, biochemical, absorbance, cherry-picked samples (AID 602350)
Details: recombinant PDI insulin aggregation, absorbance 650 nm, 90 min; series mostly up to 19.5 µM

Sequence of Protein disulfide-isomerase (Homo sapiens) (P07237 whole entry, looked up): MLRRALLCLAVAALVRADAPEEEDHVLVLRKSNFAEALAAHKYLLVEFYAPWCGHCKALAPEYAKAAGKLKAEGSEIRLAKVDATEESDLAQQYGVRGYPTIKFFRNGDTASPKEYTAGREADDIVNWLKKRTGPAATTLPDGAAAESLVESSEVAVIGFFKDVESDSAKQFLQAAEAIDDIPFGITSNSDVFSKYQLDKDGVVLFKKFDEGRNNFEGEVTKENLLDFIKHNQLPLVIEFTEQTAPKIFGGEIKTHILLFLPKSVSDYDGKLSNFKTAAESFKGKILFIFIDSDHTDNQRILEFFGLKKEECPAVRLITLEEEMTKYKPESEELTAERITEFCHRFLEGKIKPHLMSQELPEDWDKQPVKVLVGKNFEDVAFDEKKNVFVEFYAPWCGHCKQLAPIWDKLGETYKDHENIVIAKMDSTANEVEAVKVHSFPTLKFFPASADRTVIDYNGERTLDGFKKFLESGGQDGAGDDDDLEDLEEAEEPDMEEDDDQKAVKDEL

SMILES | outcome
COc1ccc(CN(C)C[C@@H]2Oc3c(NS(C)(=O)=O)cccc3C(=O)N([C@H](C)CO)C[C@H]2C)cc1 | inactive
Cc1ccc(N2CC(C(=O)N3CCCCCC3)CC2=O)cc1 (centres undefined) | inactive
CCOc1ccccc1CN1CCNC(=O)C1CC(=O)NCc1nccn1CC (centres undefined) | inactive
CCOc1cc(/C=C/C(=O)c2ccc(O)cc2)ccc1OCC(=O)N(C)C | inactive
C[C@@H]1CN([C@@H](C)CO)C(=O)Cc2cc(NC(=O)Nc3ccccc3)ccc2O[C@H]1CN(C)Cc1ccccc1 | inactive
CCOC(=O)c1c(CN2CCN(CCO)CC2)n(C)c2cc(Br)c(OC)cc12 | inactive
CSc1cccc(NC(=O)CN(C)S(=O)(=O)c2ccc(F)cc2)c1 | inactive
Cc1ccc(C(=O)NCCN2C3=NC[C@H](Cc4ccc(O)cc4)N3C[C@H]2Cc2ccc(O)cc2)cc1Br | inactive
Cc1ccc(NC2(c3nnnn3CCOC(=O)Nc3ccc(Cl)cc3)CCCCC2)cc1 | inactive
C=CC[C@H](CC(=O)N(CCO)Cc1ccccc1)C(=O)N[C@H](COC(=O)[C@@H](CC=C)Cc1ccc(F)cc1)Cc1c[nH]c2ccccc12 | inactive
COc1ccc(S(=O)(=O)NC(C)C(=O)Nc2ccccc2F)cc1 (centres undefined) | inactive
CCOC(=O)C1(CCOc2ccccc2)CCN(Cc2ccc(O)cc2)CC1 | inactive
COc1ccc(C2c3ccc(O)cc3Oc3ncn4nc(-c5cccnc5)nc4c32)cc1OC (centres undefined) | inactive
CC[C@]12c3[nH]c4cc(-c5ccco5)ccc4c3CCN1C(=O)[C@@H](CC(=O)NCc1ccc(OC)c(OC)c1)C[C@@H]2C(=O)N1CCN(C(=O)C2CC2)CC1 | inactive
C[C@@H]1CN([C@H](C)CO)C(=O)c2cc(NC(=O)Cc3cn(C)c4ccccc34)ccc2O[C@@H]1CN(C)S(=O)(=O)c1ccc(F)cc1 | inactive
COc1cc(C2C(C(C)=O)=C(O)C(=O)N2CCc2c[nH]c3ccccc23)ccc1O (centres undefined) | inactive
O=C(C[C@H]1C[C@H](C(=O)N2CCCCC2)[C@@]2(CCc3ccccc3)c3[nH]c4cc(-c5ccco5)ccc4c3CCN2C1=O)NCCC1=CCCCC1 | inactive
O=C(CCS(=O)(=O)c1ccccc1)N(CCCN1CCOCC1)c1nc2ccccc2s1 | inactive
Cc1noc(C)c1S(=O)(=O)Nc1ccc2c(c1)CC(=O)N([C@@H](C)CO)C[C@@H](C)[C@@H](CN(C)S(=O)(=O)c1ccc(F)cc1)O2 | inactive
N#Cc1c(NCCCO)nc(-c2ccco2)c2c1CCCC2 | inactive

SMILES | outcome
COc1ccc(OCCN2CCC(C(=O)NC(c3ccsc3)c3ccccc3C)CC2)cc1 (centres undefined) | inactive
Cc1cc(NC(=O)CSc2[nH]c(=O)cc(C(F)(F)F)c2C#N)no1 | inactive
O=C(c1cc([N+](=O)[O-])ccc1N1CCOCC1)N1CCN(c2ccc([N+](=O)[O-])cc2)CC1 | inactive
CC(=O)C1=C(O)C(=O)N(CCc2c[nH]c3ccccc23)C1c1cccc(O)c1 (centres undefined) | inactive
CC(=O)c1ccc(NC(=O)c2cc(Cl)nc3ccccc23)cc1 | inactive
CCOC(=O)c1c(CN2CCOCC2)n(-c2ccccc2)c2cc(Br)c(O)cc12 | inactive
CC(=O)OCC(=O)NCc1ccc2c(c1)OCO2 | inactive
CCOc1ccc2[nH]c(=O)c(CN(CCO)C(=O)CC)cc2c1 | inactive
Cc1[nH]c2ccc(C(=O)NC3CCCC3)cc2c1C | inactive
Cc1ccc(S(=O)(=O)N2CCC(C(=O)Nc3ccc(S(=O)(=O)N4CCCC4)cc3)CC2)cc1 | inactive
CC1CCCN(c2cc3c(cc2[N+](=O)[O-])C(=O)N(c2ccccc2)C3=O)C1 (centres undefined) | inactive
COc1ccc(CCNC(=O)c2cc(S(=O)(=O)N(C)C)ccc2N2CCCC2)cc1 | inactive
CN(C)C(=O)CSc1nnc([C@H](Cc2ccccc2)NC(=O)OC(C)(C)C)o1 | inactive
CCc1nc2ccc(C(=O)N(CC)CC(=O)Nc3c(F)cccc3F)cc2nc1CC | inactive
O=C(CNC(=O)c1n[nH]c2ccccc12)Nc1cc(Cl)ccc1Cl | inactive
O=C(OCc1ccc(-c2ccccc2)cc1)c1cccc(O)c1 | inactive
Cc1noc(C)c1S(=O)(=O)Nc1ccc2c(c1)CC(=O)N([C@H](C)CO)C[C@@H](C)[C@H](CN(C)S(=O)(=O)c1ccc(F)cc1)O2 | inactive
Cc1cc(C)cc(CC(=O)N2CCC2(C)C(=O)NS(=O)(=O)c2ccc(Br)cc2)c1 (centres undefined) | inactive
O=S(=O)(c1cc(F)ccc1F)N1CCN(c2ncccn2)CC1 | inactive
